# A selection: hits, their analogues and other compounds. The true share with any hit is near 3.6%.
# Pf apPOL inh: Pf-apPOL DNA polymerase inhibition | Recombinant Pf-apPOL, molecular beacon fluorescence, 1.5 h | inhibition, % at 10 µM | 210,000 compounds, 0.25% hits | AID 1794808
# mHTT-CaM PPI inh: mHTT-calmodulin interaction abrogation. 190,000 compounds, 3.6% hits. inhibition, % at 15 µM. P42858. AlphaScreen His-mHTT/GST-CaM binding, luminescence;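 note: 0% = both proteins with DMSO and 100% = one protein alone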
# Target sequence (P42858 whole entry, looked up, stated change not applied): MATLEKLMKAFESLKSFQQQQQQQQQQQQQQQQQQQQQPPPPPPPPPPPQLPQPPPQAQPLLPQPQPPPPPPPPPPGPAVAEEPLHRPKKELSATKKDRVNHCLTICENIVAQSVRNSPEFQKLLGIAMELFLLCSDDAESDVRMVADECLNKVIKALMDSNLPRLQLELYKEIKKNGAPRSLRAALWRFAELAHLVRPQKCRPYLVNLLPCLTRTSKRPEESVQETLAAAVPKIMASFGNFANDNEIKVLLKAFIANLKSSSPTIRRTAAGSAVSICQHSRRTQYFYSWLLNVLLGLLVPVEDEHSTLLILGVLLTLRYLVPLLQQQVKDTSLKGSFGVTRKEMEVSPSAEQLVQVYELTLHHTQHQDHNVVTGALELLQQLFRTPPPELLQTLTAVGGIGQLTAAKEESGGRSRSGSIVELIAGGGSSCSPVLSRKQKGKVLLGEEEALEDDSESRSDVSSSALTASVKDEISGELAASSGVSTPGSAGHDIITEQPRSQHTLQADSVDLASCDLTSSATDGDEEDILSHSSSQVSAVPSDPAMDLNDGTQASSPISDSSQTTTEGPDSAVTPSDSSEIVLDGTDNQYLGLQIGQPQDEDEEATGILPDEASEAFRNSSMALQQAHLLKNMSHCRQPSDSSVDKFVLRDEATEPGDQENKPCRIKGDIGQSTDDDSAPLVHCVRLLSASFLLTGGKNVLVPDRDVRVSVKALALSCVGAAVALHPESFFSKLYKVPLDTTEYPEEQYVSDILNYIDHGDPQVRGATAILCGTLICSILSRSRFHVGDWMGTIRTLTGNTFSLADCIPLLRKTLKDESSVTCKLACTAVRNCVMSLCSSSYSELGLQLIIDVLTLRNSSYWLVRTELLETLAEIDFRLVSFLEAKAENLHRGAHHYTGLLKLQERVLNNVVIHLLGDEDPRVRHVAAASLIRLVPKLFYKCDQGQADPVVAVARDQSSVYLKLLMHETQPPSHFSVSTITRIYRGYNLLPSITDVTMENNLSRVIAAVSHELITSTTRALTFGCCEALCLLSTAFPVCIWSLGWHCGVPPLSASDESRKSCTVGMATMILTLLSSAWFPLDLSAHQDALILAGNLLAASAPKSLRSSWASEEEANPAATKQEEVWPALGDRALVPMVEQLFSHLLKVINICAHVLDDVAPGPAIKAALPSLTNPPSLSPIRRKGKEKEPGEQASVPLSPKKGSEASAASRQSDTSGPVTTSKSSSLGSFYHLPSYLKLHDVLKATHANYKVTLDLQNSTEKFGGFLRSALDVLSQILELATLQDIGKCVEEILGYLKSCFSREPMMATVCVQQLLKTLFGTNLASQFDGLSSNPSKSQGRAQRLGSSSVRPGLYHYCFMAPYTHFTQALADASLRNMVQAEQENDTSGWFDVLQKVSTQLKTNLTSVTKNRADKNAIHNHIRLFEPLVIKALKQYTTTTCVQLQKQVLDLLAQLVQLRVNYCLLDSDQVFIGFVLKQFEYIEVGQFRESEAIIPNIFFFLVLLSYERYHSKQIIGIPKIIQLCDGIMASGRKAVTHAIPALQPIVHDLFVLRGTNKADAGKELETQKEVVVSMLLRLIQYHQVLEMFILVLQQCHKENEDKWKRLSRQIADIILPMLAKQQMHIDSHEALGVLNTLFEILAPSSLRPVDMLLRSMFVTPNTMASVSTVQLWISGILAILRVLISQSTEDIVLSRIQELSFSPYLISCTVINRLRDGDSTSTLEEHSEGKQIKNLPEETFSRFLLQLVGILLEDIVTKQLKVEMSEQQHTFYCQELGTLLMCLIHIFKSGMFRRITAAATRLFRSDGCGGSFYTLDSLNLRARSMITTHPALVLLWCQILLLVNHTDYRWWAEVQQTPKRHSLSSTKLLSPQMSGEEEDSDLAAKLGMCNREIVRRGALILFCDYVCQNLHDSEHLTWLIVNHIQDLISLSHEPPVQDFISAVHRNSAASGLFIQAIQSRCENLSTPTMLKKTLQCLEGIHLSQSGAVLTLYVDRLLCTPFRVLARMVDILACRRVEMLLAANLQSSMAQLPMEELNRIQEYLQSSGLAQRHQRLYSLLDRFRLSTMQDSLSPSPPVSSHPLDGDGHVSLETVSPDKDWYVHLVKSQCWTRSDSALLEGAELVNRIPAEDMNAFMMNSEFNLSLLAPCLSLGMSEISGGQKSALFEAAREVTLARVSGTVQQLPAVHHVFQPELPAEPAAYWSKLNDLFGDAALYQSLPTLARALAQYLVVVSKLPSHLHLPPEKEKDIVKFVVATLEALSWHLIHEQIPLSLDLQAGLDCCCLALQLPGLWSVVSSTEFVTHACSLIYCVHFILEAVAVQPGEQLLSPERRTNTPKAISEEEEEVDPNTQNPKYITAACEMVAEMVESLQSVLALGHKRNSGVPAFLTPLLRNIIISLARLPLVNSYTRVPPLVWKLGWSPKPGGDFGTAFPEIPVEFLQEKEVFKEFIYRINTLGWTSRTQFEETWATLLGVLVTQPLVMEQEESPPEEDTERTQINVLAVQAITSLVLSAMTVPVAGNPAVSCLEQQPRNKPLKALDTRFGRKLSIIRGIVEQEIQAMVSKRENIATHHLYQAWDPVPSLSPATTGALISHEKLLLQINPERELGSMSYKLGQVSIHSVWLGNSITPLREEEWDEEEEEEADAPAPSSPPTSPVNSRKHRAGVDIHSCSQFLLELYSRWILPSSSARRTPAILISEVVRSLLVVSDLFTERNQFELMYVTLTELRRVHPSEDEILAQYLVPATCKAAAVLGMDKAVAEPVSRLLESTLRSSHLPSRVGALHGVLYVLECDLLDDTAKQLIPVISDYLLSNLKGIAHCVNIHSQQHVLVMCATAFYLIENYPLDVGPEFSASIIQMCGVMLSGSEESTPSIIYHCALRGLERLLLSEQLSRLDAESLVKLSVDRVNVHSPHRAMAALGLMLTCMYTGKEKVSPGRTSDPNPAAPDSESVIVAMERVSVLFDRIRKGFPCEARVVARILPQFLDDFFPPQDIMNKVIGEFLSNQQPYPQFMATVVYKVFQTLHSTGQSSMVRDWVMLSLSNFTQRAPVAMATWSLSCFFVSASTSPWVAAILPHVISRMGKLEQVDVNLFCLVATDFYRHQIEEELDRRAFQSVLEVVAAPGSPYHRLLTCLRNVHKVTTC
# An asterisk follows results filed as active; nt = not tested or not shown. Cut-off read from the data, not from the text of the source: active = inhibition above about 50%; inactive = the rest.
SMILES,Pf apPOL inh,mHTT-CaM PPI inh
CCOc1ccc(NC(=O)N2CCCC2c2ccccc2F)cc1 (stereo not drawn),-4,-9
Oc1ccccc1N=Cc1c(Cl)cccc1Cl,-5,12
CCCCN1N=C(C(=O)N2CCCC2)S(=O)(=O)c2ccccc21,-2,-3
O=C(Nc1nc2c(s1)CCCC2)c1ccc(-n2cccn2)nn1,0,3
CC(=O)N1CC(C(=O)NCCc2ccccn2)CCC1c1ccc(F)c(C)c1 (stereo not drawn),-5,6
Cc1ccc(C(=O)N2CCCn3nc(-c4cccs4)cc3C2)s1,-3,4
O=C(Cc1noc2ccccc12)Nc1cccc(-c2ccc(N3CCCC3)nn2)c1,-29,67*
COc1ccc(/C=C2/SC(N3CCC(C)CC3)=NC2=O)c(OC)c1,-4,58*
N#CC1=C(N)OC2=C(C(=O)CC(c3ccccc3)C2)C1c1ccc(Cl)cc1Cl (stereo not drawn),-6,69*
O=C(CN1C(=O)C2C3CCC(C3)C2C1=O)Nc1ccc(F)cc1 (stereo not drawn),1,3
O=C(Nc1ccc(Cl)cc1)c1ccc2nonc2c1,5,nt
CCn1c(=O)c(N2CCCC(C(=O)NC3CCCCCCC3)C2)nc2ccccc21 (stereo not drawn),-8,64*
COc1ccc(C2C(C(=O)Nc3ccc(F)cc3F)=C(C)NC3=C2C(=O)CCC3)c(OC)c1 (stereo not drawn),-3,1
O=C(c1nnn(-c2ccccc2F)c1-c1ccccn1)N1CC=C(c2ccccc2)CC1,-10,84*
Cc1ccnc(N2CCC(C(=O)Nc3ccccc3Cl)CC2)n1,-1,-1
Cc1noc(-c2nn(C)c3c2CN(C(=O)Nc2ccc(Cl)cc2)CC3)n1,1,58*
Brc1cccc(CN2CCc3nc(N4CCCC4)ncc3C2)c1,7,100*
O=C(O)C1Nc2ccc([N+](=O)[O-])cc2C2C=CCC12 (stereo not drawn),3,-1
N#Cc1cccc(CN2CCCC(c3nc(-c4ccncc4)n[nH]3)C2)c1 (stereo not drawn),-7,18
Cc1ccc(O)c(NC(=O)c2nn3c(c2Cl)NC(c2cccs2)CC3C(F)(F)F)c1 (stereo not drawn),2,55*
COc1cccc(C=C2Oc3c(ccc4c3CN(Cc3cccnc3)CO4)C2=O)c1,-25,27
OCCNCCOc1ccc(Br)cc1Cl,-2,100*
COc1cc(C2C3=C(CCCC3=O)Nc3ccc4ncccc4c32)ccc1OCc1ccccc1 (stereo not drawn),-1,100*
CCCCc1ccc(NC(=O)Cn2cnc3c(-c4ccccc4)csc3c2=O)cc1,0,-19
C=C(C)CN(CC)Cc1ccc([N+](=O)[O-])cc1,0,-10
SMILES,Pf apPOL inh,mHTT-CaM PPI inh
O=C(CN1C(=O)/C(=C/c2ccc(Cl)cc2)Sc2ccccc21)NCCN1CCOCC1,3,25
O=C(NCc1ccc(N2CCCCCC2)nc1)c1cc(F)ccc1F,-3,0
O=C(c1ccccc1)N1CCC(n2nc(-c3ccsc3)ccc2=O)CC1,-3,99*
Cc1cc(I)ccc1Nc1c([N+](=O)[O-])cc([N+](=O)[O-])c2cccnc12,-4,46
Cc1noc(-c2cccs2)c1C(=O)NCCc1ccc(F)cc1,-7,-9
C=CCSc1nnc2c(n1)OC(c1ccc(OC)cc1)N(C(C)=O)c1ccccc1-2 (stereo not drawn),2,37
COc1ccc(C(Nc2cc(C)ccn2)c2ccc3cccnc3c2O)cc1OC (stereo not drawn),3,100*
Cc1ccc(C)n1Cc1ccc(C(=O)O)cc1,-15,53*
COc1ccccc1/C=C1\C(=O)NN(c2ccccc2)C1=O,-4,-1
CN(Cc1ccccc1)C(=O)CN(c1cccc([N+](=O)[O-])c1)S(=O)(=O)c1ccccc1,0,3
COc1cc(/C=C2\C(=O)Nc3ccc(Br)cc32)cc(OC)c1O,-89,100*
COc1ccc(C(=O)N2CCN(c3ccc(C)c(F)c3)C(=O)C2C)cc1 (stereo not drawn),2,-5
COc1ccc(OC)c(CNc2ccc(F)c(Cl)c2)c1,-1,30
COC(=O)c1ccc(OCC2c3cc(OC)c(OC)cc3CCN2C(=O)c2cc(OC)cc(OC)c2)cc1 (stereo not drawn),-2,-3
COc1ccccc1OCC(=O)Nc1cccc([N+](=O)[O-])c1C,-5,-2
CC(C)C(=O)NCCc1csc(C2CCCN(C(=O)C3CCCCC3)C2)n1 (stereo not drawn),-5,1
C=CCn1cnc2c1c(=O)n(CC)c(=O)n2-c1ccccc1Cl,-8,-4
Cc1ccccc1C(=O)N1CCN(c2cccc(C)c2C)C(=O)C1C (stereo not drawn),1,10
C=CCn1c(SCc2ccc([N+](=O)[O-])cc2)nnc1-c1cccs1,-6,0
O[C@H]1CN(Cc2cccs2)[C@@H](c2ccccc2)C[C@@H]1n1cc(C2CC2)nn1,-3,18
CC1=NN(c2ccc(Cl)c(Cl)c2)C(=O)/C1=C/c1ccccc1,-3,15
COc1ccccc1C(=O)N1CCC(CCOc2ccccc2F)CC1,-1,52*
O=C(Nc1cc([N+](=O)[O-])ccc1C(=O)Nc1cccnc1)c1ccccc1,-1,4
Cc1ccc(C(=O)N/C(=C\c2ccc3c(c2)OCO3)C(=O)Nc2cccc([N+](=O)[O-])c2)cc1C,1,5
COc1ccc(CNc2ccccc2F)cc1OCc1ccccc1,3,-46
SMILES,Pf apPOL inh,mHTT-CaM PPI inh
COc1ccc(-c2nnc(Nc3ccc(OC)c(C(N)=O)c3)c3ccccc23)cc1,-5,60*
COc1ccc(NC(=O)c2c(NCc3ccccn3)sc3c2CCCC3)c(OC)c1,-18,53*
COc1cccc(CNC(=O)N2CCCC3(C2)Nc2ccccc2NC3=NC(C)(C)C)c1 (stereo not drawn),4,69*
Cc1cccc(N=c2oc3c(C)ncc(CO)c3cc2C(=O)Nc2ccc(Cl)cc2)c1,2,4
Cc1c(CCOC(=O)C23CC4CC(CC(C)(C4)C2)C3)sc[n+]1CC(=O)c1ccccc1,-1,99*
O=[N+]([O-])c1cc(CN2CCOCC2)c(O)c2ncccc12,-46,100*
C=CCc1cc(OC)c(O)c(-c2cc(CC=C)cc(OC)c2O)c1,2,61*
Nc1ccc2nc(C(F)(F)F)[nH]c2c1,nt,-1
O=C(Nc1nnc(-c2ccco2)o1)c1cnccn1,-7,-9
CC(=O)N1c2ccccc2N(Cc2ccc(Cl)c(Cl)c2)C(=O)C1(C)C,-10,-4
CC1=C(C(=O)Nc2cc(C)ccc2C)C(c2ccc(F)cc2)NC(=O)N1 (stereo not drawn),3,-2
COc1cccc(-c2cc(C3CCN(C(=O)Nc4cc(C)ccc4OC)CC3)[nH]n2)c1,0,25
CC1(C)CC(=O)C2=C(C1)Nc1nc(-c3ccccc3)nn1C2c1ccc(Br)cc1 (stereo not drawn),-3,35
CCOC(=O)C1C(=O)C=C(c2ccc(OC)cc2)CC1c1cccc([N+](=O)[O-])c1 (stereo not drawn),1,-5
COc1ccc(C2C(C(=O)Nc3ccc(C)cn3)=C(C)NC3=C2C(=O)CC(C)(C)C3)c(OC)c1 (stereo not drawn),-31,4
Cn1nc(C(=O)NCc2ccc3c(c2)OCO3)c2c1CCN(C(=O)c1cccs1)C2,0,11
Cc1nc2c(C(=O)NCCc3ccccc3)c[nH]n2c(=O)c1Cc1ccc(Cl)cc1,-5,68*
O=C(NN=Cc1c2ccccc2cc2ccccc12)c1ccc(Br)cc1,-29,nt
COc1cc(C)nc2ccc(NC(=O)Nc3ccc(Cl)cc3)cc12,3,25
Cc1cc(O)c2c(c1)OC(=Cc1ccc(Br)cc1)C2=O,-14,43
CCCSc1nc2c(cnn2-c2ccc(C)c(C)c2)c(=O)[nH]1,-5,-8

# Screening data deposited in PubChem by University of Kansas High Throughput Screening Laboratory.
